{"source": "PubChem BioAssay", "note": "Active and inactive are the calls of the source."}
{"tested_on": "XIP peptide (Xip251-270) binding", "assay": "XIP fragment 251-270 binding compounds – biochemical, small-molecule microarray, fluorescence 635/667 nm, 0.1 µg/mL protein, primary screen (AID 1182)", "settings": "fluorescent protein binding, 635 nm; higher = more signal, called active from +8 up or from −8 down unless noted"}
{"smiles": "COC(=O)[C@@]1(Cc2ccc(F)cc2)[C@H]2c3cc(C(=O)N(C)C)[nH]c3C[C@H]2CN1C(=O)c1ccccc1", "composite z-score": "0.614 [setting not given] (inactive)"}
{"smiles": "C=C(CC1(CNP(=O)(c2ccccc2)c2ccccc2)CC1)c1ccccc1", "composite z-score": "1.26 (inactive)"}
{"smiles": "COc1cc2c(cc1O)C=[N+](C)CC2", "composite z-score": "-1.21 (inactive)"}
{"smiles": "CN1CCC(c2ccc(CO)cc2)=CC1C1CC1", "note": "(stereo not drawn)", "composite z-score": "-0.809 (inactive)"}
{"smiles": "COc1cc2c(cc1O)C(C)N(C)CC2", "note": "(stereo not drawn)", "composite z-score": "-0.191 (inactive)"}
{"smiles": "OCc1ccc(C2=CC(C3CC3)N(Cc3sc4ccccc4c3Cl)CC2)cc1", "note": "(stereo not drawn)", "composite z-score": "1.51 (inactive)"}
{"smiles": "CCCc1cc2c(n1Cc1ccco1)C(C)C1CN(C(=O)c3ccccc3)C(C)(C(=O)OC)C21", "note": "(stereo not drawn)", "composite z-score": "1.32 (inactive)"}
{"tested_on": "XIP peptide (Xip251-270)", "assay": "compounds binding XIP fragment 251-270 – biochemical, small-molecule microarray, fluorescence 635/667 nm, 0.5 µg/mL protein, primary screen (AID 1183)", "settings": "fluorescence 635 nm, higher = more signal"}
{"smiles": "COC(=O)[C@@]1(Cc2ccc(F)cc2)[C@H]2c3cc(C(=O)N(C)C)[nH]c3C[C@H]2CN1C(=O)c1ccccc1", "composite z-score": 0.17}
{"smiles": "C=C(CC1(CNP(=O)(c2ccccc2)c2ccccc2)CC1)c1ccccc1", "composite z-score": 0.651}
{"smiles": "COc1cc2c(cc1O)C=[N+](C)CC2", "composite z-score": -0.417}
{"smiles": "CN1CCC(c2ccc(CO)cc2)=CC1C1CC1", "note": "(stereo not drawn)", "composite z-score": 0.005}
{"smiles": "COc1cc2c(cc1O)C(C)N(C)CC2", "note": "(stereo not drawn)", "composite z-score": 0.229}
{"smiles": "OCc1ccc(C2=CC(C3CC3)N(Cc3sc4ccccc4c3Cl)CC2)cc1", "note": "(stereo not drawn)", "composite z-score": 0.625}
{"smiles": "CCCc1cc2c(n1Cc1ccco1)C(C)C1CN(C(=O)c3ccccc3)C(C)(C(=O)OC)C21", "note": "(stereo not drawn)", "composite z-score": 0.741}
{"tested_on": "not listed separately", "assay": "blood-stage malaria parasite viability loss – strain 3D7, DAPI fluorescence, 100 nL, primary screen (AID 1184);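 also: parasites grown inside human red blood cells in medium with human serum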", "settings": "P. falciparum 3D7 growth, 3 d, higher = more signal"}
{"smiles": "COC(=O)[C@@]1(Cc2ccc(F)cc2)[C@H]2c3cc(C(=O)N(C)C)[nH]c3C[C@H]2CN1C(=O)c1ccccc1", "z-score": 0.412}
{"smiles": "C=C(CC1(CNP(=O)(c2ccccc2)c2ccccc2)CC1)c1ccccc1", "z-score": -0.176}
{"smiles": "COc1cc2c(cc1O)C=[N+](C)CC2", "z-score": -0.0765}
{"smiles": "CN1CCC(c2ccc(CO)cc2)=CC1C1CC1", "note": "(stereo not drawn)", "z-score": -0.0622}
{"smiles": "COc1cc2c(cc1O)C(C)N(C)CC2", "note": "(stereo not drawn)", "z-score": -0.563}
{"smiles": "OCc1ccc(C2=CC(C3CC3)N(Cc3sc4ccccc4c3Cl)CC2)cc1", "note": "(stereo not drawn)", "z-score": -3.04}
{"smiles": "CCCc1cc2c(n1Cc1ccco1)C(C)C1CN(C(=O)c3ccccc3)C(C)(C(=O)OC)C21", "note": "(stereo not drawn)", "z-score": 0.0125}
{"molecular_target": "Homeobox protein Hox-A13 (Mus musculus) (UniProt Q62424)", "sequence (Q62424 whole entry, looked up)": "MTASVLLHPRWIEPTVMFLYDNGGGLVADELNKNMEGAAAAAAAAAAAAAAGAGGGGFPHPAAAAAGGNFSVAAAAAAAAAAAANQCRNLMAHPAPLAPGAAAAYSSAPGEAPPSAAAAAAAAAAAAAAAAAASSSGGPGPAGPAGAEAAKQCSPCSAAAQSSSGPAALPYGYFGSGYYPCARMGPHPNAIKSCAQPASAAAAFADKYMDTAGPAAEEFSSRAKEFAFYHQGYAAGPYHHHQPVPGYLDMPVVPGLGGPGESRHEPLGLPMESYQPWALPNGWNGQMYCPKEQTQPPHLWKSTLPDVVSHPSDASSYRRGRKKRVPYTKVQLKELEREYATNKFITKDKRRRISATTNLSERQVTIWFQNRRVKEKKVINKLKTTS", "assay": "disruptors of Hoxa13 oligonucleotide interaction – biochemical, fluorescence polarization, labeled oligonucleotide, primary screen (AID 1185)", "settings": "Hoxa13:DNA binding, 15 min; higher = more signal, called active from +8 up or from −8 down unless noted"}
{"smiles": "COC(=O)[C@@]1(Cc2ccc(F)cc2)[C@H]2c3cc(C(=O)N(C)C)[nH]c3C[C@H]2CN1C(=O)c1ccccc1", "z-score": "-4.26 [setting not given] (inactive)"}
{"smiles": "C=C(CC1(CNP(=O)(c2ccccc2)c2ccccc2)CC1)c1ccccc1", "z-score": "-2.28 (inactive)"}
{"smiles": "COc1cc2c(cc1O)C=[N+](C)CC2", "z-score": "-2.14 (inactive)"}
{"smiles": "CN1CCC(c2ccc(CO)cc2)=CC1C1CC1", "note": "(stereo not drawn)", "z-score": "-1.39 (inactive)"}
{"smiles": "COc1cc2c(cc1O)C(C)N(C)CC2", "note": "(stereo not drawn)", "z-score": "-0.569 (inactive)"}
{"smiles": "OCc1ccc(C2=CC(C3CC3)N(Cc3sc4ccccc4c3Cl)CC2)cc1", "note": "(stereo not drawn)", "z-score": "3.12 (inactive)"}
{"smiles": "CCCc1cc2c(n1Cc1ccco1)C(C)C1CN(C(=O)c3ccccc3)C(C)(C(=O)OC)C21", "note": "(stereo not drawn)", "z-score": "-4.51 (inactive)"}
